PubChem BioAssay (NCATS)
Records with an inconclusive call do not appear. Active and inactive are the calls of the source. Calls come from the whole dose curve; as a rule, active = well fitted curve in the direction sought with a large enough effect; inconclusive = small, poorly fitted or top-dose-only effect, or another doubt; inactive = no such curve, though single readings can be large; an effect the other way counts as inactive or inconclusive.

What was measured:
HACAT = assay: qHTS assay to identify novel small-molecules to repurpose for Merkel cell carcinoma treatment (AID 1296009); settings: MCC and control cell lines, CellTiter-Glo viability, 72 h; at 44.8 µM (top of the series) unless noted; note: nearly all actives have a fitted effect of over 60% in size
In short: (§1)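 Dose-response viability screen; 72 hr exposure at 37 degree celsius; CellTiter-Glo added, 10 min room temperature, luminescence read; RLUs scaled between no-cell and DMSO wells.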

NIH3T3 = assay: as above; settings: MCC and control cell lines, CellTiter-Glo viability, 72 h; at 44.8 µM (top of the series) unless noted
In short: as §1

C33A = assay: Primary qHTS to identify gynecologic anti-cancer compounds using libraries of approved drugs and bioactive compounds (AID 1345084); settings: Gynecologic cancer cell panel viability, ATPlite luminescence, 48 h; series mostly up to 57.5 µM; note: nearly all actives have a fitted effect of over 55% in size
In short: (§2)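 Five-concentration response, 48 h; readout is ATP-driven luciferase luminescence.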

CAOV3 = assay: as above; settings: Gynecologic cancer cell panel viability, ATPlite luminescence, 48 h; series mostly up to 57.5 µM
In short: as §2

CASKI = assay: as above; settings: Gynecologic cancer cell panel viability, ATPlite luminescence, 48 h; series mostly up to 57.5 µM
In short: as §2

Es-2 = assay: as above; settings: Gynecologic cancer cell panel viability, ATPlite luminescence, 48 h; series mostly up to 57.5 µM
In short: as §2

HeLa = assay: as above; settings: Gynecologic cancer cell panel viability, ATPlite luminescence, 48 h; series mostly up to 57.5 µM
In short: as §2

Hek293T = assay: as above; settings: Gynecologic cancer cell panel viability, ATPlite luminescence, 48 h, control line for the selectivity index; series mostly up to 57.5 µM
In short: as §2

JEG-3 = assay: as above; settings: Gynecologic cancer cell panel viability, ATPlite luminescence, 48 h; series mostly up to 57.5 µM
In short: as §2

Measured: Potency

C=C(C)[C@@H]1CC[C@]2(C(=O)O)CC[C@]3(C)C(CCC4[C@]5(C)C(CC[C@]43C)C(C)(C)[C@@H](O)[C@@H]5C(=O)O)C12 (stereo not given in full)
inactive: HACAT inactive [at 17.4 µM] | NIH3T3 inactive [at 17.4 µM] | C33A | CAOV3 | CASKI | Es-2 | HeLa | Hek293T | JEG-3

CC(C)C1NC(=O)C(CC2(O)c3ccccc3N3C(=O)C(Cc4ccccc4)NC32)NC1=O (stereo not given)
inactive: HACAT inactive [at 17.4 µM] | NIH3T3 inactive [at 17.4 µM] | C33A | CAOV3 | CASKI | Es-2 | HeLa | Hek293T | JEG-3

C[C@H](O)C(O)(C(=O)OCc1ccccc1NC(=O)CCC(N)C(=O)O)[C@H](C)O (stereo not given in full)
inactive: HACAT inactive [at 17.4 µM] | NIH3T3 inactive [at 17.4 µM] | C33A | CAOV3 | CASKI | Es-2 | HeLa | Hek293T | JEG-3

COC(=O)c1cc(OC)cc(OC)c1C(=O)c1c(OC)cc2c(c1O)C1CCC(O)C(C)(O2)O1 (stereo not given)
inactive: HACAT inactive [at 17.4 µM] | NIH3T3 inactive [at 17.4 µM] | C33A | CAOV3 | CASKI | Es-2 | HeLa | Hek293T | JEG-3

C[C@]1(OC(=O)/C=C/c2ccc(O)cc2)C[C@@H](O)[C@]2(O)C=CO[C@@H](O[C@@H]3O[C@H](CO)[C@@H](O)[C@H](O)[C@H]3O)C12 (stereo not given in full)
inactive: HACAT inactive [at 17.4 µM] | NIH3T3 inactive [at 17.4 µM] | C33A | CAOV3 | CASKI | Es-2 | HeLa | Hek293T | JEG-3

O=C(O)CC1CCC(c2ccc(NC(=O)c3nnc(Nc4ccc(F)c(F)c4)o3)cc2)CC1 (stereo not given)
inactive: HACAT | NIH3T3 | C33A | CAOV3 | CASKI | Es-2 | HeLa | Hek293T | JEG-3

Cc1oc2nc3c(c(NC(=O)CN4CCCC4=O)c2c1C)CCCC3
inactive: HACAT | NIH3T3 | C33A | CAOV3 | CASKI | Es-2 | HeLa | Hek293T | JEG-3

CC12CC(O)C(O)C=C1c1cc(O)cc(O)c1C(=O)O2 (stereo not given)
inactive: HACAT | NIH3T3 | C33A | CAOV3 | CASKI | Es-2 | HeLa | Hek293T | JEG-3

CC1(C)CC2C(O)C3=C(CC(C)(O)C2C1)C(=O)OC3 (stereo not given)
inactive: HACAT | NIH3T3 | C33A | CAOV3 | CASKI | Es-2 | HeLa | Hek293T | JEG-3

CC(C)C1NC(=O)C2CCCN2C1=O (stereo not given)
inactive: HACAT | NIH3T3 | C33A | CAOV3 | CASKI | Es-2 | HeLa | Hek293T | JEG-3

COc1ccc(OC2OC(CO[C@@H]3O[C@@H](C)[C@H](O)[C@@H](O)[C@H]3O)C(O)C(O)C2O)cc1OC (stereo not given in full)
inactive: HACAT inactive [at 17.4 µM] | NIH3T3 inactive [at 17.4 µM] | C33A | CAOV3 | CASKI | Es-2 | HeLa | Hek293T | JEG-3

O=C1C(Cl)=C(N2CCOCC2)C(=O)N1c1ccc(Cl)c(Cl)c1
inactive: HACAT inactive [at 17.4 µM] | NIH3T3 inactive [at 17.4 µM] | C33A | CAOV3 | CASKI | Es-2 | HeLa | Hek293T | JEG-3

CCC(C)C(=O)OC[C@H]1O[C@H](O[C@H]2O[C@H](CO)[C@@H](O)[C@H](O)[C@H]2O)[C@H](O)[C@@H](O)[C@@H]1O (stereo not given in full)
inactive: HACAT inactive [at 17.4 µM] | NIH3T3 inactive [at 17.4 µM] | C33A | CAOV3 | CASKI | Es-2 | HeLa | Hek293T | JEG-3

COc1cc(/C=C/C(=O)O[C@H]2[C@@H]3C=CO[C@@H](O[C@@H]4O[C@H](CO)[C@@H](O)[C@H](O)[C@H]4O)[C@@H]3[C@@]3(CO)O[C@@H]23)ccc1O
inactive: HACAT inactive [at 17.4 µM] | NIH3T3 inactive [at 17.4 µM] | C33A | CAOV3 | CASKI | Es-2 | HeLa | Hek293T | JEG-3

COc1cccc(OC)c1-c1ccc(C[C@H](NC(=O)c2c(Cl)cccc2Cl)C(=O)O)cc1
inactive: HACAT | NIH3T3 | C33A | CAOV3 | CASKI | Es-2 | HeLa | Hek293T | JEG-3
